Rows were chosen to be rich in hits. Some 17% of all compounds tested hit in one or more screens of this group.
TGFb SMAD3 inh: TGF-b pathway inhibition | Potency, µM (doses to about 46.1 µM), usual class: inhibitors | actives 1.2% (n = 410,000) | HepG2 CAGA-GFP TGF-b/SMAD3 reporter, GFP fluorescence, 18 h; TGF-beta stimulated, 500 pg/mL final | AID 588855; further: nearly all actives have a fitted effect of over 65% in size
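Inhibition was scored as loss of TGF-beta-induced (500 pg/mL final, 18 hours, 37 degrees C) GFP in HEPG2 cells carrying a CAGA-GFP reporter, in DMEM with 1% FBS. Well GFP was summed per cell; Activity was normalised to unstimulated and stimulated DMSO wells, then concentration-response fitting.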
S2 tox: cell viability loss in ATXN counter-screen; Potency, µM (highest dose often 56.7 µM), actives largely listed as cytotoxic; actives 0.49% (n = 400,000); S2 cells (HEK-293 line with an ATXN2-luciferase reporter) viability, CellTiter-Fluor protease fluorescence, 24 h; AID 651635; further: nearly all actives have a fitted effect of over 40% in size
DT40 TDP1 CPT: growth inhibition of DT40 Tdp1-/-;hTDP1 cells with camptothecin (screen for TDP1 inhibitors) | chicken DT40 Tdp1-/-;hTDP1 cells + 20 nM CPT, ATP luminescence, 48 h | Potency, µM (doses to about 46.2 µM), hits mostly inhibitors | actives 12% (n = 420,000) | AID 686979; further: nearly all actives have a fitted effect of over 55% in size
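Chicken DT40 Tdp1-/- cells complemented with human TDP1, 400 cells/well, exposed to compounds plus 20 nM camptothecin for at least 48 h at 37 C; viability read as ATP content by CellTiter-Glo luminescence.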
TDP1 cell noCPT: qHTS for Inhibitors of human tyrosyl-DNA phosphodiesterase 1 (TDP1): qHTS in cells in absence of CPT; Potency, µM (titrated, usually from 46.2 µM), most hits filed as inhibitors; DT40 Tdp1-/- hTDP1 cells, no CPT, ATP luminescence, 48 h; actives 15% (n = 420,000); AID 686978, 2013; further: nearly all actives have a fitted effect of over 55% in size
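Luminescent ATP content (CellTiter-Glo) served as the growth readout. Knockout chicken DT40 cells expressing human TDP1 were exposed to compounds without camptothecin for a minimum 48 hr at 37 °C.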
HepG2 viability: HepG2 cytotoxicity, counter-screen for TGF-b inhibitors. HepG2 CAGA-GFP viability, ATP luminescence, 18 h. Potency, µM (titrated, usually from 46.1 µM), most hits filed as cytotoxic. actives 0.76% (n = 410,000). AID 588856
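HepG2 CAGA-GFP cells (1000/well, DMEM with 1% FBS) received compound, then TGF-beta at 500 pg/mL final, and were incubated 18 hours at 37 degrees C. Viability was read by CellTiter-Glo luminescence. Media-only wells were set as complete cell-killing and DMSO as no toxicity.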
ATXN2 expr inh: inhibitors of ATXN2 expression; actives 0.72% (n = 360,000); Potency, µM (series often up to 57 µM), usual class: inhibitors; HEK-293 ATXN2-luciferase reporter, luminescence, 24 h; AID 1745845; further: nearly all actives have a fitted effect of over 55% in size
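ATXN2-luciferase reporter cells (luciferase flanked by upstream and downstream ATXN2 gene portions) were treated 24 h at 37 °C with compounds at up to 57 uM. SteadyGlo luminescence gave expression; GF-AFC fluorescence gave viability.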
Large screens that a line does not name were inactive. The call rests on the fitted dose curve; in most records, active means well fitted curve in the direction sought with a large enough effect; inconclusive means small, poorly fitted or top-dose-only effect, or another doubt; inactive means no such curve, though single readings can be large; an effect the other way counts as inactive or inconclusive.

CCOc1ccc(N2C(=O)CC(Sc3n[nH]c(-c4ccccc4)n3)C2=O)cc1 (stereo not drawn)	DT40 TDP1 CPT 7.3µM, TDP1 cell noCPT 7.3µM (no result: ATXN2 expr inh)
CCSc1nc(-c2ccccc2F)nc2c1Cc1c(CO)cnc(C)c1O2	none
COc1ccc(CCN(C)c2ccc(C(N)=O)cc2[N+](=O)[O-])cc1OC	DT40 TDP1 CPT 29µM
COC(=O)C[C@H]1C=C[C@@H](C(C(=O)OC)C(=O)OC)CN1C(C)=O	none
Cc1ccc(C)c(N2CCN(C(=O)c3cc(S(=O)(=O)N4CCCC4)cn3C)CC2)c1	TGFb SMAD3 inh inconclusive, S2 tox inconclusive, DT40 TDP1 CPT 18µM, TDP1 cell noCPT 21µM
Cn1cc(/C=C/C(=O)N2CCCC(C(=O)c3cccc(C(F)(F)F)c3)C2)cn1 (stereo not drawn)	TDP1 cell noCPT inconclusive
CC[C@]1(c2cccc(C)c2)C(=O)N(C(=O)OC)N1C(=O)OC	TGFb SMAD3 inh inconclusive, DT40 TDP1 CPT 5.2µM, TDP1 cell noCPT 13µM
CC1CN(C(=O)CSc2nc(N)c(NC(=O)c3ccc(C(F)(F)F)cc3)c(=O)[nH]2)CC(C)O1 (stereo not drawn)	none (no result: ATXN2 expr inh)
COc1cc2c(cc1OC)C(c1ccccc1OC(C)C)CC(=O)N2 (stereo not drawn)	DT40 TDP1 CPT inconclusive, TDP1 cell noCPT 14.6µM
CN(Cc1ccccc1)S(=O)(=O)c1ccc(Cl)c(C(=O)O)c1	none
CC(C)C(C(=O)Nc1ccncc1)c1ccc(Cl)cc1 (stereo not drawn)	TGFb SMAD3 inh inconclusive, DT40 TDP1 CPT inconclusive, TDP1 cell noCPT 16.4µM
COc1ccc(CN2C(=O)c3ccccc3C2c2nnnn2Cc2ccccc2)cc1OC (stereo not drawn)	S2 tox inconclusive, DT40 TDP1 CPT inconclusive, TDP1 cell noCPT inconclusive (no result: TGFb SMAD3 inh, HepG2 viability)
CCCOC(c1ccccc1)(c1ccc(C(F)(F)F)cc1)C(Oc1nc(C)cc(C)n1)C(=O)O (stereo not drawn)	TGFb SMAD3 inh inconclusive, DT40 TDP1 CPT 18µM, TDP1 cell noCPT 21µM (no result: ATXN2 expr inh)
CCCC1OC2CC3C4CCC5=CC(=O)C=CC5(C)C4C(O)CC3(C)[C@]2(C(=O)CO)O1 (stereo partly drawn)	DT40 TDP1 CPT 16µM, TDP1 cell noCPT inconclusive (no result: TGFb SMAD3 inh, S2 tox, HepG2 viability, ATXN2 expr inh)
CCOc1ccc(CNn2cnnc2)cc1	DT40 TDP1 CPT 16.4µM, TDP1 cell noCPT inconclusive
O=C(NCCN1C(=O)S/C(=C\c2cccnc2)C1=O)c1cc(S(=O)(=O)N2CCOCC2)ccc1F	DT40 TDP1 CPT inconclusive, TDP1 cell noCPT 18µM (no result: ATXN2 expr inh)
CCOC(=O)c1ccc(S(=O)(=O)N2CCN(CC(O)COc3ccc(C#N)cc3)CC2)cc1 (stereo not drawn)	DT40 TDP1 CPT inconclusive, TDP1 cell noCPT 18µM
Cc1ccc2c(c1)c1c(c(=O)n(-c3cccc(Cl)c3)c(=O)n1CC(=O)Nc1c(C)cccc1C)n2C	none
COC(=O)C1CCN(Cc2cn(Cc3ccccc3)nc2-c2cc3ccccc3o2)CC1	DT40 TDP1 CPT inconclusive, TDP1 cell noCPT 26µM (no result: ATXN2 expr inh)
COc1cc(CN2CCCC(N3CCN(c4ccccc4C)CC3)C2)cc(Cl)c1O (stereo not drawn)	TDP1 cell noCPT inconclusive
O=C1CC(SCc2nc3ccccc3[nH]2)C(=O)N1c1ccc(Cl)cc1 (stereo not drawn)	DT40 TDP1 CPT inconclusive, TDP1 cell noCPT inconclusive
COc1ccc(N2CCN(Cc3cc(=O)oc4ccc(OC)cc34)CC2)cc1	none (no result: S2 tox, ATXN2 expr inh)
COCCCNC(=O)CCc1c(C)nc2c(c(C)nn2-c2ccccc2)c1C	none
Cc1ccc(C(=O)NCC(=O)OCc2nc3ccsc3c(=O)[nH]2)cc1C	none (no result: ATXN2 expr inh)
Cc1[nH]c2ccccc2c1/C=N/NC(=S)NC(C)C	DT40 TDP1 CPT inconclusive, TDP1 cell noCPT inconclusive
Cc1ccc(Cl)cc1N1CCN(C(=O)CCCCCn2c(=O)[nH]c3ccccc3c2=O)CC1	DT40 TDP1 CPT 0.731µM, TDP1 cell noCPT 0.651µM (no result: S2 tox, ATXN2 expr inh)
CCOc1ccc(NC(=O)C2CCCN(S(=O)(=O)c3cccc4nonc34)C2)cc1 (stereo not drawn)	none
CCc1ccc(OCCn2c(C3CC(=O)N(Cc4ccc(F)cc4)C3)nc3ccccc32)cc1 (stereo not drawn)	TGFb SMAD3 inh inconclusive, DT40 TDP1 CPT 21µM, TDP1 cell noCPT 12µM, ATXN2 expr inh inconclusive (no result: S2 tox)
OC(CSc1ccccc1Cl)CN1CCN(c2ccc(F)cc2)CC1 (stereo not drawn)	DT40 TDP1 CPT 18µM, TDP1 cell noCPT 23µM
CCOC(=O)/C(C#N)=C\c1c(OCC)n(CC)c2ccccc12	DT40 TDP1 CPT inconclusive, TDP1 cell noCPT 18µM
Cc1ccc(S(=O)(=O)/N=C(\N)Nc2nc(C)c3ccc(C)cc3n2)cc1	DT40 TDP1 CPT 21µM, TDP1 cell noCPT inconclusive
CCOc1cc(N2CCOCC2)c(OCC)cc1NC(=O)c1ccc(NC(C)=O)cc1	none
CCCCN(C)C(=O)Cn1cnc2sc(C)c(S(=O)(=O)N3CCC(C)CC3)c2c1=O	none
CC1CCCCN1CCNC(=O)c1cc2c(=O)n(C)c3ccccc3c2n1C (stereo not drawn)	S2 tox inconclusive, DT40 TDP1 CPT inconclusive, TDP1 cell noCPT inconclusive
CCN(CC)C(=O)c1ccc(S(=O)(=O)N2CCC(c3nc4ccccc4s3)CC2)cc1	DT40 TDP1 CPT 7.3µM, TDP1 cell noCPT 10µM
Cc1c(CC(=O)NCCC(C)C)c(=O)oc2cc3c(cc12)CCC(C)(C)O3	TDP1 cell noCPT 21µM (no result: S2 tox)
O=C(CCc1cccnc1)NCC1Cc2cccc(-c3ncccn3)c2O1 (stereo not drawn)	none (no result: TGFb SMAD3 inh, HepG2 viability, ATXN2 expr inh)
OC1(CN2CCOCC2)C2CN3CCN(C2)CC1(c1ccccc1)C3 (stereo not drawn)	DT40 TDP1 CPT 29µM, TDP1 cell noCPT inconclusive
COc1ccccc1OCC(=O)Nc1cc(S(=O)(=O)N2CCOCC2)ccc1N1CCCCC1	DT40 TDP1 CPT 18.4µM, TDP1 cell noCPT 14.6µM
CC(=O)NC(c1cccc(F)c1)c1nc(-c2cc3ccccc3o2)cs1 (stereo not drawn)	DT40 TDP1 CPT inconclusive, TDP1 cell noCPT 21µM
COc1ccc(N2CCN(c3ncnc4scc(-c5ccccc5)c34)CC2)cc1	TGFb SMAD3 inh inconclusive, TDP1 cell noCPT 16µM, ATXN2 expr inh inconclusive
CC1(C(=O)NCc2ccc(C(F)(F)F)cc2)CCN1C1Cc2ccccc2C1 (stereo not drawn)	TGFb SMAD3 inh inconclusive, S2 tox inconclusive, DT40 TDP1 CPT inconclusive, TDP1 cell noCPT inconclusive

Screens as filed in PubChem.
